# Reference: PubChem BioAssay (NCI)
# Compounds without any hit were thinned out: in the full panel of roughly 83,000, 20% have a hit.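 The endpoint reported here, percent growth, reads 100 for growth as untreated, 0 for no net growth and -100 for all cells dead.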 Unmarked numbers belong to inactive results. Active and inactive are the calls of the source. Rule for the calls: active = growth percent below 10; inactive = the rest.
# Assays:
# Assay in all cases: NCI-60 one-dose screen, 48 h (100 = growth as untreated, 0 = no growth, -100 = all killed)
# Settings in all cases: 10 µM unless noted
# [1] = system: DU-145 prostate
# [2] = system: K-562 leukemia
# [3] = system: MALME-3M melanoma
# [4] = system: MDA-MB-231 breast
# [5] = system: RXF 393 renal
# [6] = system: SF-268 CNS
# [7] = system: SF-295 CNS
# [8] = system: SF-539 CNS
# [9] = system: UACC-257 melanoma
# [10] = system: M14 melanoma
Compound,growth [1],growth [2],growth [3],growth [4],growth [5],growth [6],growth [7],growth [8],growth [9],growth [10]
C=CCn1c(SCC(=O)Nc2ccc(/C(C)=N/O)cc2)nnc1-c1cc(-c2ccc(S(N)(=O)=O)cc2)nc2ccccc12,105%,38.8%,88.9%,74.1%,93.5%,67.1%,98.4%,64.2%,92.7%,93.5%
COc1cc(/C=C2\CN(S(=O)(=O)c3ccccc3)C/C(=C\c3cc(CN4CCCCC4)c(O)c(OC)c3)C2=O)cc(CN2CCCCC2)c1O,-93% (active),-9.62% (active),-77.6% (active),-67.8% (active),-88.3% (active),-20.7% (active),76.5%,-84.6% (active),83.8%,-75.2% (active)
COc1ccc(Oc2nc(Nc3ccc(N4CCOCC4)cc3)ncc2NC(=O)Nc2cc(OC)cc(OC)c2)cc1,12.8%,19.9%,7.76% (active),1.79% (active),-29.2% (active),34.3%,34.4%,-32.5% (active),35.9%,21.4%
NC(N)=NS(=O)(=O)c1ccc(NC2=C(I)C(=O)c3ncccc3C2=O)cc1,105%,94.2%,103%,92.7%,108%,90.5%,103%,97.4%,97.1%,111%
CCOC(=O)c1ccccc1-c1c2ccc(=[N+](C)C)cc-2oc2cc(N(C)C)ccc12,25.3%,10.2%,28.2%,11.7%,18.4%,20.8%,-26.9% (active),-5.48% (active),5.13% (active),13.5%
S=c1[nH]c(=S)c2c(-c3ccccc3)c(-c3ccccc3)oc2[nH]1,109%,80.2%,107%,99%,91.2%,104%,97.5%,98.3%,80.1%,105%
NS(=O)(=O)c1ccc(C(=O)NN2C(=O)c3c(Br)c(Br)c(Br)c(Br)c3C2=O)cc1,103%,102%,98.7%,101%,110%,95.5%,98.2%,96.9%,100%,98.9%
CCNC(=O)Oc1ccc(/C(=C(/CC)Cc2ccccc2)c2ccc(OCCN3CCCC3)cc2)cc1,104%,64.7%,107%,80.1%,94.6%,92.9%,102%,97.2%,90.1%,93.1%
Cc1nc2cc(O)c(O)cc2cc1Oc1ccc(NC(=O)Nc2ccc(Cl)c(Cl)c2)cc1,60.3%,53.9%,85.2%,45%,20.4%,65.5%,95.9%,56.9%,88.5%,80.7%
CC/C(Cc1ccccc1)=C(\c1ccc(OCCCN(C)C)cc1)c1ccc(OC(=O)NCc2ccccc2)cc1,73.9%,-31.7% (active),41.8%,65.2%,80%,72.4%,110%,93%,83.4%,18.8%
CNC(=O)c1cc(Oc2ccc3c(c2)sc2nc(-c4ccc(OC)cc4)cn23)ccn1,8.28% (active),33.8%,68.3%,62.2%,45.7%,80.1%,14.1%,83.6%,46.5%,57.9%
O=S(=O)(NCCCNc1nccc(-c2c(-c3cccc(F)c3)nc3occn23)n1)c1ccc(F)cc1,55.9%,13%,43.6%,60.9%,63.6%,44.5%,89.5%,87%,43.6%,35.7%
CCN1C(=O)N(CC)C2C1NN=c1s/c(=C\c3ccc[nH]3)c(=O)n12 (stereo not given),-11.9% (active),10.2%,34.5%,30.6%,-26.6% (active),44.6%,12.4%,-21.5% (active),46.7%,-5.38% (active)
CCN(CC)CCN1C(=O)c2c(c(C)c3c(oc4ccc(OC)cc43)c2C)C1=O,94.1%,90.5%,91.9%,96.3%,82.2%,94.9%,105%,94.1%,101%,103%
O=C(NC1CC(F)C1)c1cc2cccnc2n1-c1ccc(Cl)c(Cl)c1 (stereo not given),106%,96.3%,113%,96.5%,102%,91.6%,95.1%,98%,96.9%,111%
Cc1ccc(-c2nc(/C=C3/C(=O)Nc4ccc(F)cc43)c3ccccn23)cc1,-23.1% (active),93.7%,75.8%,91%,63.5%,75.6%,76%,82.3%,95.5%,98.8%
O=C(CCCCCCN1CC(=O)N2[C@H](c3ccc(Cl)cc3)c3[nH]c4ccccc4c3C[C@@H]2C1=O)NO,72.2%,25.2%,23%,68.9%,65.7%,85.1%,85.6%,57%,36.4%,61.7%
Cc1ncc(C(=O)Nc2ccc(CN3CCN(C)CC3)c(C(F)(F)F)c2)cc1C#Cc1cnc(N)c2ncccc12,34%,-59.5% (active),-79% (active),-78.9% (active),-18.9% (active),29.8%,48.8%,29.8%,30.6%,-79.9% (active)
O=C(CCCCCCN1CC(=O)N2[C@H](c3ccc(Br)cc3)c3[nH]c4ccccc4c3C[C@@H]2C1=O)NO,57.5%,14.7%,20.4%,43.7%,42.4%,71.4%,67.2%,43.7%,34.9%,46.6%
CCN1C(=O)N(CC)C2Nn3c(s/c(=C\c4ccccc4Br)c3=O)=NC21 (stereo not given),13.6%,10.7%,59.5%,19.7%,28.4%,50.1%,25.2%,-20.1% (active),46.1%,9.07% (active)
CN(C)S(=O)(=O)Oc1ccc(-c2sc3cc(OS(=O)(=O)N(C)C)ccc3c2C(=O)c2ccc(OCCN3CCCCC3)cc2)cc1,63.4%,-8.94% (active),17.7%,77.5%,26.8%,42.1%,48.6%,52.2%,-17.5% (active),2.03% (active)
COc1cccc(NCc2nnc(Nc3ccc(Cl)cc3)c3ccccc23)c1,8.3% (active),2.2% (active),-22% (active),-27.1% (active),-11.6% (active),2.52% (active),-22.6% (active),-10.2% (active),-39.7% (active),-15.7% (active)
CCOc1cccc(/C=N/NC(=O)c2cccc(Nc3ccnc(C(F)(F)F)c3)c2)c1O,19.2%,28.7%,30.9%,45%,47.4%,26.7%,30.3%,14.8%,37.3%,-6.87% (active)
CN1CCN(Cc2ccc(NC(=O)c3cncc(C#Cc4cnc5ccc(Cl)nn45)c3)cc2C(F)(F)F)CC1,4.06% (active),1.96% (active),-63.1% (active),-1.94% (active),-52.8% (active),-41.6% (active),9.72% (active),-62% (active),3.9% (active),-56.7% (active)
COCCn1cc(-c2csc(-c3c[nH]c4ccc(Br)cc34)n2)c2cccnc21,46.7%,0.0972% (active),53.1%,4.45% (active),58.9%,44.3%,17.7%,45.5%,28.9%,14.3%
